# Several values for one entry are separate records, joined by “and”; a condition that tells them apart may be missing. Identical values can stand only once. Results filed as inconclusive are left out. Activity calls are given as the source filed them. Calls follow the shape of the dose curve; as a rule, active = well fitted cell-killing curve with a large enough effect in the repeat runs; inconclusive = weak or mixed curves, or effect the other way; inactive = flat fitted curve, though single readings scatter.
# Experiment: qHTS assay to identify small molecule agonists of the sonic hedgehog signaling (Shh) pathway - cell viability counter screen (AID 1259366); also: nearly all actives have a fitted effect of over 50% in size
# Conditions: NIH/3T3 Gli1-Luc viability, CellTiter-Fluor, 24 h; series mostly up to 92.4 µM; viability change, negative = cytotoxic: at the top concentration
# Description: National Center for Advancing Translational Sciences [NCATS]
# NIH Chemical Genomics Center [NCGC]
# U.S. Environmental Protection Agency [EPA]
# National Institutes of Environmental Health Sciences [NIEHS]
# National Toxicology Program [NTP]
# U.S. Food and Drug Administration [FDA]
# The sonic hedgehog (Shh) pathway is essential for normal embryonic development. Dysregulation of the Shh pathway can cause severe developmental defects in organs. Therefore chemicals that interfere with the pathway are potential developmental toxicants. A cell line designated 3T3Gli1-Luc (DMB/OARSA/CFSAN/FDA, Laurel, MD), a NIH/3T3 derived clone containing stably integrated Gli1-Luc reporter is used to detect chemical interference of the Shh pathway, by changes in the expression of the firefly Luc gene under the control of the Gli1 transcriptional response element. This cell line was used to screen Tox21 libraries for identifying and prioritizing the potential developmental toxicants that interfere Shh pathway. The cytotoxicity of the compounds was tested in parallel by measuring the cell viability using CellTiter-Fluor assay system (Promega, Madison, WI) in the same wells.
# Tox21 Assay Protocol Summary:
# 3T3 Gli1-Luc cells were dispensed at 2,000 per well in 5uL of culture medium into white solid bottom 1536-well plates (Greiner Bio-One, Monroe, NC) using a Multidrop Combi (Thermo Scientific, Waltham, MA) dispenser. The assay plates were incubated at 37 C and 5% CO2 for 4hr, and then 23nL of compounds dissolved in DMSO and positive control were transferred using a Pintool station (Wako, San Diego, CA). The assay plates were incubated at 37C and 5% CO2 for 24hr. For viability read, after 23hr of compound treatment, 1uL of CellTiter-Fluor reagent (Promega Corporation, Madison, WI) was added to each well of the assay plates using Flying Reagent Dispenser (FRD, Aurora Discovery, San Diego, CA) and incubated the assay plates at 37C for 1hr. The fluorescence signal was quantified using a ViewLux plate reader (Perkin Elmer, Shelton, CT).
# % is scaled to controls: 0 for no effect and ±100 for the full control effect; potency is read from the fitted curve at half-maximal effect.
SMILES,"viability change, negative = cytotoxic",Potency
CC[N+]1(C)CCCC(OC(=O)C(O)(c2ccccc2)c2ccccc2)C1 (stereo not given),5.99% [at 42.5 µM] (inactive),
C#C[C@]1(O)CC[C@H]2[C@@H]3CCC4=CC(=O)CCC4=C3C=C[C@@]21CC,8.06% [at 42.5 µM] (inactive),
CN(C)c1ccc(N=O)cc1,,21.8 µM (active) and 21.7 µM (active)
CNC(=O)Oc1cccc(N=CN(C)C)c1,-3.08% (inactive),
CC(O)CN1CCN(CC(=O)[O-])CCN(CC(=O)[O-])CCN(CC(=O)[O-])CC1.[Gd+3] (stereo not given),5.4% [at 42.5 µM] (inactive),
C[Si](Cn1cncn1)(c1ccc(F)cc1)c1ccc(F)cc1,,inactive
CCOP(=O)(O)C(N)=O,4.98% (inactive),
[Cl-].[Cl-].[Hg+2],,682 nM (active) and 2.17 µM (active)
C[N+]1(CCC(C(N)=O)(c2ccccc2)c2ccccc2)CCCCC1,-1.16% [at 42.5 µM] (inactive),
CCN(C(C)=O)c1cccc(-c2ccnc3c(C#N)cnn23)c1,-0.0618% [at 42.5 µM] (inactive),
SCc1ccccc1,6.58% (inactive),
CCCCCl,0.299% (inactive),
COc1ccccc1N1CCNCC1,11.3% [at 42.5 µM] (inactive),
COP(=O)(OC)OC(Br)C(Cl)(Cl)Br (stereo not given),-20.3% (inactive),
CC(C)(C#N)C(C)(C)C#N,19.6% (inactive),
COc1cc(CC(C)N)c(OC)cc1Br (stereo not given),-2.56% (inactive),
CCC(=O)O[C@@H]1C=C2CCC3C(CCC4(C)C3CC[C@@H]4OC(=O)CC)C2CC1 (stereo not given in full),3.98% [at 42.5 µM] (inactive),
CCC(C)Cl (stereo not given),0.67% (inactive),
C=CC(=O)NC(C)(C)CC(C)=O,1.4% (inactive),
NC(=S)c1c(Cl)cccc1Cl,1.52% (inactive),

SMILES,"viability change, negative = cytotoxic",Potency
O=C1c2ccccc2C(=O)N1SC(Cl)(Cl)Cl,,12 µM (active) and 9.69 µM (active)
O=C(NC(=O)c1cc(F)c(F)cc1Cl)Nc1cc(F)ccc1N1CCC(C(=O)O)CC1,25.1% [at 42.5 µM] (inactive),
c1ccc2c(c1)-c1cccc3cccc-2c13,,inactive
CC(Cc1ccccc1)NCc1ccccc1Cl (stereo not given),-4.15% [at 42.5 µM] (inactive),
O=[N+]([O-])c1cc(Cl)c(Cl)cc1Cl,-6.57% (inactive),
c1ccc2sc(SNC3CCCCC3)nc2c1,17.7% (inactive),
O=[N+]([O-])O[C@H]1CO[C@H]2[C@@H]1OC[C@H]2O[N+](=O)[O-],2.84% [at 42.5 µM] (inactive),
CN(C1CCCCC1)C1CCCCC1,1.55% (inactive),
CCCC[N+](CCCC)(CCCC)CCCC,14.4% (inactive),
CCOP(=S)(S)OCC,4.84% (inactive),
CC[N+]1(CCOC(=O)C(O)(c2ccccc2)c2ccccc2)CCCCC1,5.09% [at 42.5 µM] (inactive),
CCCCC(CC)CO[N+](=O)[O-] (stereo not given),0.368% (inactive),
O=C(O)CCCOc1ccc(Cl)cc1Cl,,inactive
C1CS1,4.92% (inactive),
CCCCCCCCCCCCN(C)C,8.55% (inactive),
C[N+](C)(C)CC1CO1 (stereo not given),4.13% (inactive),
N#CC1(N=NC2(C#N)CCCCC2)CCCCC1,14.9% (inactive),
COC1CC(=C(c2cccs2)c2cccs2)C[N+](C)(C)C1 (stereo not given),0.364% [at 42.5 µM] (inactive),
CCC(C)(C)c1ccc(O)c(C(C)(C)CC)c1,-17.3% (inactive),
O=C(Cc1ccccc1)c1ccccc1,-0.417% (inactive),
